# Test results as given in publication PMC5540273 (PLoS ONE, 2017).
# System: T1, DMPK2
# T1 construct: gene CDC42BPG
# Conditions: concentration: 1 μM, replicates: in singlicate; n = 1
# 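Further: KINOMEscan kinase panel screen.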
row,SMILES,%Inh [%]
1,Cl.Cn1ccc(-c2cccc(Nc3ccnc4cc(-c5nccs5)ccc34)c2)n1 [GW525701],0
2,Nc1nc(-c2ccccn2)c(-c2ccnc3ccccc23)s1 [GW548057],10
3,CC(C)N1CCC(n2cnc(-c3ccc(F)cc3)c2-c2ccnc(N)n2)CC1 [SB-223132],11
4,Fc1cccc(COc2ccc(Nc3ncnc4cc[nH]c34)cc2Cl)c1,16
5,Cc1cc(N2CCC(NS(=O)(=O)c3ccc(F)cc3)CC2)nc(Nc2cccc(C#N)c2)n1.O=C(O)C(F)(F)F [GSK1653537],0
6,C[C@H]1CC[C@@H](C(=O)Nc2ccccc2)CN1c1cc(-c2ccc3c(N)n[nH]c3c2)nc(N)n1 [GSK2283293],11
7,CC(C)(C)c1ccc(-n2cnc3c(N)ncnc32)cc1 [SKF-97263],0
8,Cc1ccc(NC(=O)c2cccc(C#N)c2)cc1-c1ccc(C(=O)Nc2ccncc2)cc1 [GSK1398463],6
9,Fc1cccc(COc2ccc(Nc3ncnc4nn5ccccc5c34)cc2Cl)c1 [GW689066],0
10,Cn1ccc2ncnc(Oc3ccc(NC(=O)Nc4cccnc4)c(Cl)c3)c21,0
11,COc1ccc(NC(=O)c2ccc(-c3cc(-c4nnc(C)o4)ccc3C)cc2)cc1 [GW595885],0
12,CS(=O)(=O)CCNCc1ccc(-c2ccc3ncnc(Nc4ccc(OCc5ccccc5)c(Cl)c4)c3c2)o1.Cl [GW574783],2
13,CSc1ccc(NC2=C(c3ccccc3Cl)C(=O)NC2=O)cc1 [SB-342411],0
14,CCn1c(-c2ccncc2)nc2cnccc21 [SB-735216],0
15,Cn1cc(-c2ccc3c(c2)CCN3C(=O)Cc2cccc(C(F)(F)F)c2)c2c(N)ncnc21 [GSK2606414],0
16,CNc1nccc(-c2c(-c3ccc(F)cc3)ncn2CCCN2CCOCC2)n1 [SB-222516],93
17,CN1CCC(n2cnc(-c3ccc(F)cc3)c2-c2ccnc(NC3CCNCC3)n2)CC1 [SB-229482],18
18,Clc1cc(Nc2ncnc3cc[nH]c23)ccc1OCc1ccccn1,0

row,SMILES,%Inh [%]
1,COc1cc2ncnc(Nc3ccc(OCc4ccccc4Br)c(Cl)c3)c2cc1OC.Cl [GI261590],7
2,Cc1ccc(C)c(NC(=O)NCCNc2ccnc(Nc3ccc(F)cc3)n2)c1 [GSK1379878],0
3,Cl.O=S(=O)(c1cccc(F)c1)c1ccc(Nc2ncnc3cc(Br)sc23)cc1Cl [GSK306886],15
4,CCc1nc(-c2cccc(C)c2)c(-c2ccnc(NC(=O)c3ccccc3)c2)s1,8
5,FC(F)(F)c1ccc(-c2nn3ncccc3c2-c2ccnc(Nc3cccc(C(F)(F)F)c3)n2)cc1 [GW828205],0
6,Cl.c1ccc(Cn2ccc3cc(Nc4ncnc5ccccc45)ccc32)cc1 [GW275568],5
7,C[C@@H]1CCN(C(=O)CO)C[C@@H]1N(C)c1ncnc2[nH]ccc12,0
8,O=C(NCCCN1CCCC1=O)c1cnc(NCc2cc(Cl)ccc2Cl)nc1NC1CCNCC1,0
9,CSc1nn2c(=O)cc(N3CCOCC3)nc2n1Cc1cccc(Cl)c1Cl [GSK2347225],16
10,COc1ccc(Nc2nccc(N3CCC(NC(=O)c4cccc(NC(C)=O)c4)C3)n2)cc1 (stereo not drawn) [GSK1379732],0
11,Fc1cccc(COc2ccc(Nc3ncnc4sc(-c5ccc[nH]5)cc34)cc2Cl)c1 [GW707818],0
12,O=C(Nc1ccccc1)Nc1ccc(Oc2ccc3nccn3n2)cc1,0
13,CN1c2ccc(-c3ccc(C(=O)NCCO)cc3)cc2-c2[nH]ncc2S1(=O)=O,7
14,FC(F)(F)c1ccc(-c2cc(-c3c[nH]nc3-c3ccccn3)ccn2)cc1 [GW599550],0
15,Nc1nccc2scc(-c3ccc4c(c3)CCN4C(=O)Cc3cc(F)ccc3F)c12 [GSK2587663],13
16,Cn1ccc2ncnc(Nc3ccc(Oc4cccc(Cl)c4)c(Cl)c3)c21,5
17,CS(=O)(=O)CCNCc1nc(-c2ccc3ncnc(Nc4ccc(OCc5cccc(F)c5)c(Cl)c4)c3c2)cs1.Cl [GW583340],0
18,CCCc1ccc(S(=O)(=O)NC2CCN(c3ccnc(Nc4ccc(OC)cc4)n3)C2)cc1 (stereo not drawn) [GSK1379737],94.7

# System: DMPK
# Conditions: concentration: 1 μM, replicates: in singlicate; n = 1
row,SMILES,%Inh [%]
1,Cl.Cn1ccc(-c2cccc(Nc3ccnc4cc(-c5nccs5)ccc34)c2)n1 [GW525701],0
2,Nc1nc(-c2ccccn2)c(-c2ccnc3ccccc23)s1 [GW548057],0
3,CC(C)N1CCC(n2cnc(-c3ccc(F)cc3)c2-c2ccnc(N)n2)CC1 [SB-223132],0
4,Fc1cccc(COc2ccc(Nc3ncnc4cc[nH]c34)cc2Cl)c1,1
5,Cc1cc(N2CCC(NS(=O)(=O)c3ccc(F)cc3)CC2)nc(Nc2cccc(C#N)c2)n1.O=C(O)C(F)(F)F [GSK1653537],0
6,C[C@H]1CC[C@@H](C(=O)Nc2ccccc2)CN1c1cc(-c2ccc3c(N)n[nH]c3c2)nc(N)n1 [GSK2283293],0
7,CC(C)(C)c1ccc(-n2cnc3c(N)ncnc32)cc1 [SKF-97263],0
8,Cc1ccc(NC(=O)c2cccc(C#N)c2)cc1-c1ccc(C(=O)Nc2ccncc2)cc1 [GSK1398463],0
9,Fc1cccc(COc2ccc(Nc3ncnc4nn5ccccc5c34)cc2Cl)c1 [GW689066],0
10,Cn1ccc2ncnc(Oc3ccc(NC(=O)Nc4cccnc4)c(Cl)c3)c21,0
11,COc1ccc(NC(=O)c2ccc(-c3cc(-c4nnc(C)o4)ccc3C)cc2)cc1 [GW595885],0
12,CS(=O)(=O)CCNCc1ccc(-c2ccc3ncnc(Nc4ccc(OCc5ccccc5)c(Cl)c4)c3c2)o1.Cl [GW574783],16
13,CSc1ccc(NC2=C(c3ccccc3Cl)C(=O)NC2=O)cc1 [SB-342411],0
14,CCn1c(-c2ccncc2)nc2cnccc21 [SB-735216],0
15,Cn1cc(-c2ccc3c(c2)CCN3C(=O)Cc2cccc(C(F)(F)F)c2)c2c(N)ncnc21 [GSK2606414],30
16,CNc1nccc(-c2c(-c3ccc(F)cc3)ncn2CCCN2CCOCC2)n1 [SB-222516],7
17,CN1CCC(n2cnc(-c3ccc(F)cc3)c2-c2ccnc(NC3CCNCC3)n2)CC1 [SB-229482],22
18,Clc1cc(Nc2ncnc3cc[nH]c23)ccc1OCc1ccccn1,9

row,SMILES,%Inh [%]
1,COc1cc2ncnc(Nc3ccc(OCc4ccccc4Br)c(Cl)c3)c2cc1OC.Cl [GI261590],0
2,Cc1ccc(C)c(NC(=O)NCCNc2ccnc(Nc3ccc(F)cc3)n2)c1 [GSK1379878],0
3,Cl.O=S(=O)(c1cccc(F)c1)c1ccc(Nc2ncnc3cc(Br)sc23)cc1Cl [GSK306886],0
4,CCc1nc(-c2cccc(C)c2)c(-c2ccnc(NC(=O)c3ccccc3)c2)s1,0
5,FC(F)(F)c1ccc(-c2nn3ncccc3c2-c2ccnc(Nc3cccc(C(F)(F)F)c3)n2)cc1 [GW828205],7
6,Cl.c1ccc(Cn2ccc3cc(Nc4ncnc5ccccc45)ccc32)cc1 [GW275568],0
7,C[C@@H]1CCN(C(=O)CO)C[C@@H]1N(C)c1ncnc2[nH]ccc12,8
8,O=C(NCCCN1CCCC1=O)c1cnc(NCc2cc(Cl)ccc2Cl)nc1NC1CCNCC1,0
9,CSc1nn2c(=O)cc(N3CCOCC3)nc2n1Cc1cccc(Cl)c1Cl [GSK2347225],12
10,COc1ccc(Nc2nccc(N3CCC(NC(=O)c4cccc(NC(C)=O)c4)C3)n2)cc1 (stereo not drawn) [GSK1379732],13
11,Fc1cccc(COc2ccc(Nc3ncnc4sc(-c5ccc[nH]5)cc34)cc2Cl)c1 [GW707818],0
12,O=C(Nc1ccccc1)Nc1ccc(Oc2ccc3nccn3n2)cc1,6
13,CN1c2ccc(-c3ccc(C(=O)NCCO)cc3)cc2-c2[nH]ncc2S1(=O)=O,0
14,FC(F)(F)c1ccc(-c2cc(-c3c[nH]nc3-c3ccccn3)ccn2)cc1 [GW599550],4
15,Nc1nccc2scc(-c3ccc4c(c3)CCN4C(=O)Cc3cc(F)ccc3F)c12 [GSK2587663],0
16,Cn1ccc2ncnc(Nc3ccc(Oc4cccc(Cl)c4)c(Cl)c3)c21,0
17,CS(=O)(=O)CCNCc1nc(-c2ccc3ncnc(Nc4ccc(OCc5cccc(F)c5)c(Cl)c4)c3c2)cs1.Cl [GW583340],0
18,CCCc1ccc(S(=O)(=O)NC2CCN(c3ccnc(Nc4ccc(OC)cc4)n3)C2)cc1 (stereo not drawn) [GSK1379737],0
